One experiment has as its system Klebsiella pneumoniae. As to conditions: Concentration 32 ug.mL-1;; ASSAY_TEST Inhibition of Bacterial Growth; detection method Absorption (OD600); MEDIA CAMHB; plate type 384well; NBS; CORNING #3640; time 18 hr.
For the next experiment, the system named is Candida albicans. The note with it: Concentration 32 ug.mL-1; ASSAY_TEST Inhibition of Fungal Growth; detection method Absorption (OD530).
In the next experiment the test system is Cryptococcus neoformans. The note with it: Concentration 32 ug.mL-1; ASSAY_TEST Inhibition of Fungal Growth; detection method Resazurin; Absorption (OD600-OD570); plate type 384well; NBS; CORNING #3640. For orientation: The colour change of resazurin is a common sign of viable cells or microbes.

Measured potencies and affinities stand elsewhere.

By Inhibition is commonly meant the relative decrease from the control value, in per cent.

For `CC(C)NC(=O)Cn1nc2n(Cc3ccco3)c(=O)c3sccc3n2c1=O`, the Inhibition in the experiment on Klebsiella pneumoniae was 9.3%; with Candida albicans, 0.87%; with Cryptococcus neoformans, -5.24%.
Regarding `CC(C)CCn1c(=O)c2sccc2n2c(=O)n(CC(=O)N(C)c3ccccc3)nc12`, the Inhibition in the experiment with Klebsiella pneumoniae is 0.74%; with Candida albicans it was -2.64%; in the experiment on Cryptococcus neoformans, -16.67%.
On to `CCOc1ccc(C(=O)CSc2nnc3c(=O)n(-c4ccc(Br)cc4)ccn23)cc1`, for which the Inhibition in the experiment on Klebsiella pneumoniae is 15.85%; in the experiment with Candida albicans it was 8.18%; in the experiment on Cryptococcus neoformans, -11.96%.
In the same order, the values of `Cc1cccc(NC(=O)c2ccc3nnc(SCC(=O)Nc4ccc(Br)cc4)n3c2)c1` are 7.72%, 7.81% and -6.93%.
In the case of `Cc1cccc(Oc2nccn3c(=O)n(CC(=O)NCCCc4ccccc4)nc23)c1C`, the results for the Inhibition in the experiment with Klebsiella pneumoniae, with Candida albicans and in the experiment with Cryptococcus neoformans were 15.41%, 0.59% and -6.84%, respectively.
In the same order, the values of `COc1cccc(Oc2nccn3c(=O)n(CC(=O)NCc4ccccc4Cl)nc23)c1` are 18.21%, -2.46% and -9.66%.
In the same order, the values of `Cc1cc(C)cc(Nc2nc(C)cc3nn(CC(=O)NCc4ccco4)c(=O)n23)c1` are 10.95%, 2.86% and -8.71%.
In the same order, the values of `COc1ccc(CNC(=O)Cn2nc3c4cc(-c5ccc(OC)cc5)nn4ccn3c2=O)cc1` are 9.14%, -2.24% and -14.67%.
As to `CCc1ccccc1NC(=O)Cn1c(=O)c2nnc(C(C)C)n2c2ccccc21`, the Inhibition in the experiment on Klebsiella pneumoniae is reported as -2.33%; with Candida albicans, 1.4%; with Cryptococcus neoformans, -16.86%.
In the same order, the values of `Cc1ccc(NC(=O)CSc2nnc3c(=O)n(-c4ccccc4)ccn23)c(C)c1` are -2.79%, 2.18% and -11.34%.
In the same order, the values of `CCc1ccc(NC(=O)Cn2nc3n(Cc4cccs4)c(=O)c4sccc4n3c2=O)cc1` are 9.1%, 35.62% and -2.93%.
In the same order, the values of `CCc1cccc(NC(=O)CSc2nnc3c(=O)n(-c4ccccc4)ccn23)c1` are 3.17%, 8.67% and -15.51%.
On to `COc1ccc(-c2cc3c4nn(CC(=O)Nc5cc(Cl)ccc5C)c(=O)n4ccn3n2)cc1`, for which the Inhibition is listed as 1.98% in the experiment with Klebsiella pneumoniae, 1.63% in the experiment with Candida albicans and -6.61% in the experiment with Cryptococcus neoformans.
Take `CCCn1c(=O)c2ccc(C(=O)NC3CCCCC3)cc2n2c(=O)n(CC#N)nc12`: the Inhibition with Klebsiella pneumoniae is reported as 5.71%; with Candida albicans, 1.88%; with Cryptococcus neoformans, -10.2%.
In the same order, the values of `COc1cccc(CN(c2ccc(F)c(F)c2)S(=O)(=O)c2ccc3nncn3c2)c1` are 0.45%, 4.56% and -8.9%.
In the same order, the values of `O=C(Cn1nc2c(N3CCSCC3)nc3ccccc3n2c1=O)Nc1ccc(Br)cc1` are 7.3%, 11.24% and -9.72%.
In the case of `CC(C)c1nnc2c(SCC(=O)Nc3ccc(Br)cc3F)nc3ccccc3n12`, the values for the Inhibition with Klebsiella pneumoniae, in the experiment with Candida albicans and in the experiment on Cryptococcus neoformans were 8.89%, 0.43% and -17.6%, respectively.
Turning to `O=C(Cn1nc2c(Sc3ccccc3)nccn2c1=O)Nc1ccc(Br)cc1F`, the values for the Inhibition in the experiment on Klebsiella pneumoniae, in the experiment with Candida albicans and in the experiment with Cryptococcus neoformans were 9.23%, 5.59% and -9.93%, respectively.
For the molecule `CCOc1ccc(NC(=O)Cn2nc3ccc(SCc4ccc(Cl)cc4)nn3c2=O)cc1`, the Inhibition in the experiment on Klebsiella pneumoniae is on record as 7.43%; in the experiment with Candida albicans it was 15.3%; in the experiment with Cryptococcus neoformans it was -13.71%.
In the same order, the values of `Cc1ccc(-c2cc3c4nnc(CCC(=O)N5CCC(Cc6ccccc6)CC5)n4ccn3n2)cc1C` are 14.91%, 0.82% and -35.19%.
Consider `Cc1nnc2ccc(S(=O)(=O)N(Cc3cccc(F)c3)c3cccc(Cl)c3)cn12`, for which the Inhibition is -2.92% in the experiment on Klebsiella pneumoniae, -0.21% in the experiment on Candida albicans and -11.05% with Cryptococcus neoformans.
In the same order, the values of `COc1ccc(C(=O)CSc2nnc3c(=O)n(-c4ccc(F)cc4)ccn23)cc1OC` are 11.15%, 4.19% and -8.42%.
For `O=S(=O)(c1ccc2nncn2c1)N(Cc1ccccc1F)c1cccc(F)c1`, the Inhibition in the experiment on Klebsiella pneumoniae is recorded as -5.56%; with Candida albicans it was 2.89%; with Cryptococcus neoformans it was -8.33%.
Turning to `COc1cccc(NC(=O)Cn2nc3c(N4CCCC4)nccn3c2=O)c1`, the Inhibition in the experiment on Klebsiella pneumoniae is on record as 8.57%; with Candida albicans it was 2.47%; with Cryptococcus neoformans it was -12.87%.
In the same order, the values of `COc1cccc(Oc2nccn3c(=O)n(CC(=O)Nc4cc(F)ccc4F)nc23)c1` are 3.2%, 5.06% and -8.45%.
In the case of `COc1cccc(CN(c2ccc(C(C)C)cc2)S(=O)(=O)c2cccn3cnnc23)c1`, the Inhibition in the experiment on Klebsiella pneumoniae is on record as 13.52%; with Candida albicans, 10.84%; in the experiment with Cryptococcus neoformans, -11.09%.
In the case of `Cc1ccc(C)c(-c2cc3c4nnc(SCC(=O)Nc5cccc(Br)c5)n4ccn3n2)c1`, the values for the Inhibition in the experiment on Klebsiella pneumoniae, in the experiment with Candida albicans and with Cryptococcus neoformans were -2.64%, 49.44% and -19.95%, respectively.
In the same order, the values of `Cc1ccc(Sc2nccn3c(=O)n(CC(=O)N4CCN(c5ccccc5F)CC4)nc23)c(C)c1` are 9.62%, 0.22% and -25.75%.
In the same order, the values of `CC(C)CCNC(=O)CSc1nnc2c(=O)n(-c3ccc(F)cc3)ccn12` are 11.65%, 4.94% and -13.8%.
Take `Cc1ccc(-c2cc3c4nn(CC(=O)Nc5cccc(Br)c5)c(=O)n4ccn3n2)cc1`: the Inhibition is given as 10.81% with Klebsiella pneumoniae, 6.28% in the experiment on Candida albicans and -43.73% with Cryptococcus neoformans.

These data come from ChEMBL document CHEMBL4513146, “CO-ADD screening of Karazin Kharkiv National University (Ukraine) compounds”.
